± gives the standard deviation of the averaged measurements.
Columns and labels:
[1] = system: E18 rat cortical neuron-glia co-culture; test: fiber score / MBP score (myelination specific beyond OL differentiation) (ratio); higher = more myelination-specific MBP alignment; conditions: treatment time: 8 days (DIV5-DIV13)
In short: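 The measure is the ratio of fiber score to MBP score, where fiber score is continuous MBP fiber length per Olig2+ nucleus and MBP score is thresholded MBP area × intensity per Olig2+ nucleus. Primary E18 rat cortical co-cultures received library compounds at 1 or 5 µM in myelination medium from DIV5 to DIV13, then were fixed in 4 % paraformaldehyde and stained for MBP, Olig2 and DAPI before analysis of four 10X fields per well in duplicate wells.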

[2] = system: E18 rat cortical neuron-glia co-culture; test: myelination (MBP fiber length per Olig2+ nucleus), % of 1 µM DAPT response (DMSO = 0) (% of DAPT); higher = more myelination, active = 50 or more; conditions: treatment time: 8 days (DIV5-DIV13)
In short: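 The myelination value was the continuous straight MBP fiber length per Olig2+ nucleus, scaled between 0.1 % DMSO (0) and a 1 µM positive control (100). It was measured in primary E18 rat cortical co-cultures treated with library compounds at 1 or 5 µM in myelination medium from DIV5 through DIV13. Cells were fixed in 4 % paraformaldehyde and stained for MBP, Olig2 and DAPI, and four 10X fields per well were imaged in duplicate wells.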

Row | SMILES | fiber score / MBP score ([1]; 1 µM) | fiber score / MBP score ([1]; 5 µM) | myelination ([2]; 1 µM) | myelination ([2]; 5 µM)
1 | CN(C)CCC=C1c2ccccc2COc2ccccc21 [Doxepin] | 0.859 ± 0.061 | 0.732 ± 0.042 | -6.24 (inactive) | -4.42 (inactive)
2 | CCN(CC)CCNC(=O)c1cc(Cl)c(N)cc1OC [Metoclopramide] | 0.848 | 0.91 | -6.65 (inactive) | -2.72 (inactive)
3 | CC(=O)OCC(=O)[C@@]1(O)CC[C@H]2[C@@H]3C[C@H](C)C4=CC(=O)C=C[C@]4(C)[C@H]3[C@@H](O)C[C@@]21C [Methylprednisolone acetate] | 0.468 | 0.413 | -10.5 (inactive) | -15.1 (inactive)
4 | CCS(=O)(=O)CCn1c([N+](=O)[O-])cnc1C [Tinidazole] | 0.727 | 0.706 | -10.7 (inactive) | -14.2 (inactive)
5 | CC(=O)[C@H]1CC[C@H]2[C@@H]3CCC4=CC(=O)CC[C@]4(C)[C@H]3CC[C@]12C [Progesterone] | 0.688 | 0.552 | -31.5 (inactive) | -38.4 (inactive)
6 | NC1CCN(c2nc3c(cc2F)c(=O)c(C(=O)O)cn3-c2ccc(F)cc2F)C1 (centres undefined) [Tosufloxacin] | 0.855 | 0.665 | -12.3 (inactive) | -14.4 (inactive)
7 | OCCOCCN1CCN(C2=Nc3ccccc3Sc3ccccc32)CC1 [Quetiapine hemifumarate] | 0.545 | 0.327 | -10 (inactive) | -19.9 (inactive)
8 | NS(=O)(=O)c1cc2c(cc1Cl)N=CNS2(=O)=O [Chlorothiazide] | 1.05 | 0.841 | 3.67 (inactive) | 6.93 (inactive)
9 | CC(=O)OCC(=O)[C@@]1(O)CC[C@H]2[C@@H]3CCC4=CC(=O)C=C[C@]4(C)[C@H]3[C@@H](O)C[C@@]21C [Prednisolone acetate] | 0.826 | 0.704 | -5.64 (inactive) | -10.6 (inactive)
10 | CN1CCCCC1CCN1c2ccccc2Sc2ccc([S+](C)[O-])cc21 (centres undefined) [Mesoridazine] | 0.531 | 0.747 | -39.6 (inactive) | -20.4 (inactive)
11 | CN1CCC(=C2c3ccccc3CCc3sccc32)CC1 [Pizotyline] | 0.579 | 0.636 | -41 (inactive) | -22 (inactive)
12 | CN1C(=O)CC[C@H]1c1cccnc1 [Cotinine] | 0.604 | 0.723 | -30.3 (inactive) | -28.1 (inactive)
13 | CN1CCN(c2nc3cc(C(F)(F)F)ccc3n3cccc23)CC1 | 0.707 | 0.682 | -2.34 (inactive) | -20.7 (inactive)
14 | CC1=C(CC(=O)O)c2cc(F)ccc2/C1=C\c1ccc([S+](C)[O-])cc1 (centres undefined) [Sulindac] | 0.97 | 0.594 | -5.43 (inactive) | -16.6 (inactive)
15 | CN/C(=N\CCSCc1nc[nH]c1C)NC#N [Cimetidine] | 0.731 | 0.823 | -12.1 (inactive) | -6.66 (inactive)
16 | COc1cc(N)c(Cl)cc1C(=O)NC1CCN(CCCOc2ccc(F)cc2)CC1OC (centres undefined) [Cisapride] | 0.935 | 0.515 | -1.62 (inactive) | -10.2 (inactive)
17 | CC12CC3CC(C)(C1)CC(N)(C3)C2 [Memantine] | 1.07 ± 0.024 | 0.838 ± 0.13 | 12.9 (inactive) | -7.18 (inactive)
18 | COc1c(N2C[C@@H]3CCCN[C@@H]3C2)c(F)cc2c(=O)c(C(=O)O)cn(C3CC3)c12 [Moxifloxacin] | 0.766 | 0.689 | -12.3 (inactive) | -17.6 (inactive)
19 | CC(C)NCC(O)COc1ccc(CC(N)=O)cc1 (centres undefined) [Atenolol] | 1.03 | 1.04 | 2.66 (inactive) | 7.87 (inactive)
20 | CCCc1c(OCCCCc2nnn[nH]2)ccc(C(C)=O)c1O | 0.683 | 1 | -11.5 (inactive) | 1.2 (inactive)
21 | C[C@H]1O[C@H](O[C@H]2[C@H](O)[C@@H](O)[C@@H](O[C@H]3[C@H](O)[C@@H](O)C(O)O[C@@H]3CO)O[C@@H]2CO)[C@H](O)[C@@H](O)[C@@H]1N[C@H]1C=C(CO)[C@@H](O)[C@H](O)[C@H]1O (some centres undefined) [Acarbose] | 0.856 | 0.99 | -11.8 (inactive) | -6.72 (inactive)
22 | Cn1cnc([N+](=O)[O-])c1Sc1ncnc2[nH]cnc12 [Azathioprine] | 0.762 | 0.822 | -10.3 (inactive) | -32.9 (inactive)
23 | Nc1ncnc2c1ncn2[C@@H]1O[C@H](CO)[C@@H](O)[C@H]1O [Adenosine] | 1.08 | 0.875 | -4.96 (inactive) | -4.36 (inactive)
24 | CCN1CCC[C@H]1CNC(=O)c1c(O)c(Cl)cc(Cl)c1OC [Raclopride] | 1.05 | 0.709 | 18.4 (inactive) | -30.6 (inactive)
25 | CCN(Cc1ccncc1)C(=O)C(CO)c1ccccc1 (centres undefined) [Tropicamide] | 0.511 | 0.747 | -22.3 (inactive) | -16.2 (inactive)
26 | Cc1ccccc1C(OCCN(C)C)c1ccccc1 (centres undefined) [Orphenadrine] | 0.693 ± 0.21 | 0.896 ± 0.071 | -7.59 (inactive) | -2.71 (inactive)

Row | SMILES | fiber score / MBP score ([1]; 1 µM) | fiber score / MBP score ([1]; 5 µM) | myelination ([2]; 1 µM) | myelination ([2]; 5 µM)
27 | COc1ccc(CN2CCN(C(c3ccc(F)cc3)c3ccc(F)cc3)CC2)c(OC)c1OC [Lomerizine] | 1.05 | 0.643 | 14.1 (inactive) | -23.5 (inactive)
28 | CNCC[C@H](Oc1cccc2ccccc12)c1cccs1 [Duloxetine] | 0.73 ± 0.064 | 0.881 ± 0.45 | -25.8 (inactive) | -33.2 (inactive)
29 | CN(C)CCCN1c2ccccc2CCc2ccc(Cl)cc21 [Clomipramine] | 1.05 | 0.899 | -10.8 (inactive) | -23 (inactive)
30 | COc1cc(C)c(/C=C/C(C)=C/C=C/C(C)=C/C(=O)O)c(C)c1C [Acitretin] | 1.04 | 1.45 | 0.3 (inactive) | 12 (inactive)
31 | C/C(=C\C(=O)OCCCCCCCCC(=O)O)C[C@@H]1OC[C@H](C[C@@H]2O[C@H]2[C@@H](C)[C@H](C)O)[C@@H](O)[C@H]1O [Mupirocin] | 0.423 | 0.41 | -12.7 (inactive) | -11.7 (inactive)
32 | C[C@@H](O)[C@H]1C(=O)N2C(C(=O)O)=C(S[C@@H]3CN[C@H](C(=O)N(C)C)C3)[C@H](C)[C@H]12 [Meropenem] | 0.99 | 0.804 | 2.11 (inactive) | -19.5 (inactive)
33 | CC(COc1ccccc1)NC(C)C(O)c1ccc(O)cc1 (centres undefined) [Isoxsuprine] | 0.798 | 0.841 | -4.41 (inactive) | -2.46 (inactive)
34 | Cc1onc(-c2ccccc2)c1C(=O)N[C@@H]1C(=O)N2[C@@H]1SC(C)(C)[C@@H]2C(=O)O [Oxacillin] | 0.974 | 0.897 | -4.75 (inactive) | -10.5 (inactive)
35 | CNCCCCOc1ccccc1Cc1ccccc1 [Bifemelane] | 0.512 | 0.543 | -39.7 (inactive) | -28.5 (inactive)
36 | COC(=O)C1=C(C)NC(C)=C(C(=O)OC(C)C)C1c1cccc2nonc12 (centres undefined) [Isradipine] | 0.618 | 0.922 | -16.2 (inactive) | 34.9 (inactive)
37 | COc1cc(C)c(Cc2cnc(N)nc2N)cc1OC [Ormetoprim] | 0.746 | 0.726 | -31.5 (inactive) | -40 (inactive)
38 | CCCCCCNC(=O)n1cc(F)c(=O)[nH]c1=O [Carmofur] | 0.54 | 0.729 | -30.6 (inactive) | -14.4 (inactive)
39 | NS(=O)(=O)Cc1noc2ccccc12 [Zonisamide] | 0.789 | 0.799 | -33.9 (inactive) | -30.8 (inactive)
40 | CN(CCOc1ccc(NS(C)(=O)=O)cc1)CCc1ccc(NS(C)(=O)=O)cc1 [Dofetilide] | 1.2 | 0.728 | 10.4 (inactive) | -13.2 (inactive)
41 | CN1CCN(c2c(F)cc3c(=O)c(C(=O)O)cn4c3c2SCC4)CC1 [Rufloxacin] | 1.05 | 0.68 | 62.1 | -35.3 (inactive)
42 | COc1cc(NC(C)CCCN)c2ncccc2c1 (centres undefined) [Primaquine] | 0.815 | 0.985 | -0.112 (inactive) | 11.1 (inactive)
43 | O=C1Nc2ccc(Cl)cc2[C@@](C#CC2CC2)(C(F)(F)F)O1 [Efavirenz] | 0.744 | 0.712 | -8.9 (inactive) | 11.1 (inactive)
44 | CNCCC=C1c2ccccc2CCc2ccccc21 [Nortriptyline] | 0.847 | 1.93 | -1.74 (inactive) | 54.7 (active)
45 | CCCNC(C)C(=O)Nc1ccccc1C (centres undefined) [Prilocaine] | 0.73 | 1.1 | -5.12 (inactive) | 9.24 (inactive)
46 | O=c1cnn([C@@H]2O[C@H](CO)[C@@H](O)[C@H]2O)c(=O)[nH]1 [Azauridine] | 0.944 | 0.453 | -6.45 (inactive) | -26.1 (inactive)
47 | CCC(C)n1ncn(-c2ccc(N3CCN(c4ccc(OCC5COC(Cn6cncn6)(c6ccc(Cl)cc6Cl)O5)cc4)CC3)cc2)c1=O (centres undefined) [Itraconazole] | 1.21 | 0.918 | 8.72 (inactive) | -72.2 (inactive)
48 | CCOc1cc(N)c(Cl)cc1C(=O)NCC1CN(Cc2ccc(F)cc2)CCO1 (centres undefined) [Mosapride] | 0.736 | 0.556 | -41.5 (inactive) | -56.5 (inactive)
49 | CCOc1cc(CC(=O)N[C@@H](CC(C)C)c2ccccc2N2CCCCC2)ccc1C(=O)O [Repaglinide] | 0.81 | 1.19 | -8.93 (inactive) | 2.54 (inactive)
50 | CC(C)(C)NC(=O)[C@@H]1CN(Cc2cccnc2)CCN1C[C@@H](O)C[C@@H](Cc1ccccc1)C(=O)N[C@H]1c2ccccc2C[C@H]1O [Indinavir] | 0.908 | 0.894 | -20.5 (inactive) | -24.1 (inactive)
51 | O=C1Nc2ccccc2/C1=C1/Nc2ccccc2C1=O [Indirubin] | 0.896 | 0.71 | -4.48 (inactive) | -14.5 (inactive)
